Assay outcomes: PubChem BioAssay, several laboratories
eLon inh: inhibitors of E. coli Lon protease | 360,000 compounds, 0.42% hits | inhibition, % at 7.94 µM | purified E. coli Lon protease, fluorescence polarization | P0A9M0 | AID 602123; in the data active means inhibition above about 13%, passing the limit was not always enough;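 further: 0% = enzyme with probe and DMSO and 100% = no enzyme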
Bcl-xL primary: blocks human Bcl-xL binding to Bim BH3 peptide; Q07817; GST-Bcl-xL / FITC-Bim BH3 peptide fluorescence polarization; inhibition, % at 10.9 µM; 320,000 compounds, 0.7% hits; AID 2129;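 active means inhibition above the mean of all tested compounds plus 3 SD, cutoff set per campaign, cut at about 30% in these data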;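 further: 0% = DMSO wells and 100% = unlabeled Bim-BH3 peptide competitor; inhibitors lower millipolarization by displacing the labeled peptide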
Target sequence (Q07817 whole entry, looked up): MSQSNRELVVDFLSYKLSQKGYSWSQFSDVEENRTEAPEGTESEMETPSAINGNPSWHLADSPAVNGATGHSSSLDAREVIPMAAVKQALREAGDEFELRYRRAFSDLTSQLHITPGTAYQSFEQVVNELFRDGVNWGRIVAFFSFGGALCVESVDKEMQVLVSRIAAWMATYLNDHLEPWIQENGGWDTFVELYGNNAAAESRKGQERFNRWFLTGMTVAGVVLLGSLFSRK
MCL1 BIM primary: disrupts human MCL1 binding to BIM-BH3 peptide; Q07820; GST-MCL1 / FITC-Bim-BH3 fluorescence polarization; inhibition, % at 10.9 µM; 320,000 compounds, 0.68% hits;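 active means inhibition above the mean inhibition of all tested compounds plus 3 SD, set per campaign, cut at about 40% in these data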;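 further: 0% = DMSO wells and 100% = unlabeled Bim-BH3 peptide control; higher means more loss of mP so more displacement of Bim peptide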
GLD-1 RNA inh: GLD-1-TGE RNA interaction inhibition (C. elegans). Q17339. purified GLD-1 + fluorescein TGE RNA, fluorescence polarization. inhibition, % at 5.96 µM. 320,000 compounds, 0.44% hits;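 active means percent inhibition above a per-plate cutoff, the plate mean of test compounds plus 3 SD, cut at about 30% in these data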;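 further: 0% = DMSO wells with GLD-1 and probe and 100% = wells lacking GLD-1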
MEX-5 binding: C. elegans MEX-5 TCR-2 RNA binding activity; activity score (negative = inhibition of binding), % at 10 µM; AID 1832; 300,000 compounds, 0.38% hits; Q9XUB2; MEX-5/FITC-TCR2 RNA binding, fluorescence polarization; active compounds read low;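 active means inhibition past about -25% in most replicates, and total fluorescence under double the plate's negative control median, limit read from the data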;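 further: 0% = DMSO and -100% = 5 µM competing unlabeled TCR2 RNA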
Target sequence (Q9XUB2 whole entry, looked up): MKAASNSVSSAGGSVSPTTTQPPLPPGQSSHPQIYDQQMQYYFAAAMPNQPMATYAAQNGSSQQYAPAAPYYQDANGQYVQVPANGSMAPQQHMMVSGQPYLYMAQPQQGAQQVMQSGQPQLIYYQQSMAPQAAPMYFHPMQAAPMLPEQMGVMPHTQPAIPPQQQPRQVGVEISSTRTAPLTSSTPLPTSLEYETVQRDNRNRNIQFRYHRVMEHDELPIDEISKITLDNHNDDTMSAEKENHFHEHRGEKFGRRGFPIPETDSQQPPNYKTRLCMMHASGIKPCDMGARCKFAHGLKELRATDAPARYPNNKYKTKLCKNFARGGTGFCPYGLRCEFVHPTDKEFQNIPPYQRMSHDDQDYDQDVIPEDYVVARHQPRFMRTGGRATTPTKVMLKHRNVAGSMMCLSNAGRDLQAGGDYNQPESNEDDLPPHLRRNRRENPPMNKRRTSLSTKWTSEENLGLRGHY
GLD1 RNA confirm: confirmation of C. elegans GLD-1 TGE RNA binding inhibitors | GLD-1/FL-TGE RNA fluorescence polarization, biochemical | inhibition, % at 5.96 µM | 550 compounds, 10% hits | shares compounds with GLD-1 RNA inh;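 active means average inhibition across triplicates above the hit cutoff set in the primary screen, cut at about 32% in these data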;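 further: 0% = GLD-1 with RNA probe and DMSO and 100% = wells lacking GLD-1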
eLon confirm: confirmation of E. coli Lon protease inhibitors. shares compounds with eLon inh. inhibition, % at 7.94 µM. purified E. coli Lon, fluorescence polarization. 1,400 compounds, 31% hits. AID 602230; in the data active means inhibition above about 16%;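 further: 0% = enzyme with probe and DMSO and 100% = no enzyme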
* marks the source's active call; other numbers are inactive results; · = not tested or not shown. An excerpt weighted towards active compounds, which were near 1.4% of everything screened.

SMILES | eLon inh | Bcl-xL primary | MCL1 BIM primary | GLD-1 RNA inh | MEX-5 binding | GLD1 RNA confirm | others
N#CC1=C(N)C2=CCCC[C@H]2[C@H](c2ccc(Br)cc2)C1(C#N)C#N | 7 | 40* | 38 | 37* | · | 1
Nc1c(Cl)ncnc1N/N=C/c1ccc2ccccc2n1 | 14 | 17 | 15 | 32* | · | -6
Cc1c(O)ccc2cc(S(=O)(=O)c3ccccc3)c(=O)oc12 | -7 | 37* | 37 | 34* | -24 | 49*
COc1ccc(OC)c(NC(=O)c2cc3c(cc2Cl)N2CCCCCC2=NS3(=O)=O)c1 | -2 | · | · | 35* | · | -8
COc1ccc(S(=O)(=O)Nc2c(NC3CCCCC3)c3ccccc3oc2=O)cc1 | 2 | 3 | 3 | 5 | 1 | ·
CC(C)(C)S(=O)N1Cc2cc(C(=O)NCC(F)(F)F)nc(-c3cccc(-c4cccc(F)c4)c3)c2[C@@H]1CCO (stereo partly specified) | -1 | · | · | · | · | ·
O=C(CSc1nc2nn(-c3ccccc3)c(=O)c-2c2n1CCCCC2)c1ccc(OC(F)F)cc1 | 0 | · | · | 5 | · | ·
O=C(NCc1nc2ccccc2[nH]1)C1=C[C@@H](C2CCCCC2)C[C@@H](OCCCCO)O1 | -1 | 2 | 0 | 85* | 3 | -1
N#Cc1ccc(C(=O)N2CCCCC2c2cc(C(=O)NCc3ccccc3)no2)cc1 (stereo unspecified) | 2 | · | · | · | · | ·
O=[N+]([O-])c1cccnc1-n1cnc2ccccc21 | -12 | 3 | 5 | 6 | -1 | ·
CCNC(=O)N1c2ccc(OC)cc2C(C)=CC1(C)C | 14 | 52* | -2 | 70* | -3 | -4
Clc1cccc(-c2cccc3nccn23)c1 | 14 | · | · | · | · | ·
Cc1ccc(S(=O)(=O)N[C@@H](Cc2ccccc2)C(=O)N2CCC[C@@H]2C(=O)O)cc1 | 17* | 6 | 7 | -3 | 0 | · | eLon confirm=6
CN(C)Cc1c(O)ccc2c(=O)c(-c3ccc(Cl)cc3)coc12 | -2 | 7 | 3 | 3 | -2 | ·
Cc1cc(Cl)ccc1C(O)c1ncc(-c2ccc3ccccc3c2)[nH]1 (stereo unspecified) | -7 | · | · | · | · | ·
Cc1ccc2nc3n(c(=O)c2c1)-c1ccc(Cl)cc1C(=O)NC3Cc1ccccc1 (stereo unspecified) | · | 4 | 3 | 33* | · | 1
CCc1nc2c(OCc3ccccc3)cccn2c1N(C)C(=O)C(C)C | -1 | · | · | · | · | ·
CC(=O)Nc1ccc(S(=O)(=O)NCc2ccc3c(c2)cc(C)n3C)cc1 | 49* | 34* | 32 | 44* | 0 | 17 | eLon confirm=22*
CCn1c(SCC(=O)N/N=C/C=C/c2ccco2)nnc1-c1ccccc1 | 3 | 13 | 16 | 5 | -3 | ·
O=C(OC(C(=O)Nc1ccc(Cl)c(C(F)(F)F)c1)c1ccccc1)C1=COCCO1 (stereo unspecified) | 0 | 3 | 5 | 45* | -1 | 5
O=C(NNC(=O)c1cc(Br)ccc1Cl)c1csc(N2CCOCC2)n1 | -2 | 3 | 6 | -1 | -3 | ·
CS(=O)(=O)c1sc2nc(-c3cccs3)cc(-c3ccccc3)c2c1N | 20* | 23 | -3 | 53* | 2 | -14 | eLon confirm=-23
O=C(NC(c1ccc(-c2ccccc2)cc1)c1cnccn1)C1CCN(Cc2cccs2)CC1 (stereo unspecified) | -8 | · | · | · | · | ·
C[C@@H]1CC(=O)[C@H]2CC(CO)=CCC[C@@H]2[C@@]1(C)CC/C(=C/CO)CO | -11 | 4 | 0 | 80* | · | 3
O=[N+]([O-])c1c(Nc2ccccn2)cc(Cl)c2nonc12 | 52* | -9 | -39 | 43* | 0 | 3 | eLon confirm=-8
SMILES | eLon inh | Bcl-xL primary | MCL1 BIM primary | GLD-1 RNA inh | MEX-5 binding | GLD1 RNA confirm | others
N#Cc1c(NCCO)nc(NCc2ccccc2)c2c1CCN(Cc1ccccc1)C2 | · | 46* | 50* | 36* | 0 | 6
OC(Cc1ccccc1)c1ncc(-c2ccc(Cl)cc2)[nH]1 (stereo unspecified) | -5 | · | · | · | · | ·
C/C(=C\C(=O)c1cccnc1)Nc1ccc(O)cc1 | 22* | 7 | 8 | 31* | -2 | -1 | eLon confirm=8
COc1cccc(N(CC(=O)NCC2CCCO2)C(=O)CNS(=O)(=O)c2ccccc2)c1 (stereo unspecified) | -5 | 41* | 36 | 38* | 2 | 1
Nc1nc(SCCO)[nH]c(=O)c1NC(=O)c1ccco1 | 20 | 5 | 5 | 4 | · | ·
CNc1ncnc2c1ncn2[C@H]1CN(Cc2cccc3ccccc23)C[C@@H](CO)O1 | -9 | · | · | · | · | ·
CC1=C(C(N)=O)S(=O)(=O)c2ccccc21 | 18* | 20 | 21 | 38* | -9 | 24 | eLon confirm=29*
Cc1[nH]nc2c1C(c1ccc(F)cc1)C(C#N)=C(N)O2 (stereo unspecified) | -19 | -3 | 6 | -1 | -1 | ·
O=C(O)C1Sc2[nH]c(=O)sc2C2c3cc(Cl)ccc3OC(=O)C12 (stereo unspecified) | -10 | 15 | 13 | 10 | -8 | ·
CCN1C=C(Cc2ccc(F)cc2)C2=C(C1)C(c1ccc(F)cc1)C(C#N)=C(N)O2 (stereo unspecified) | -13 | 10 | 8 | 41* | -1 | 5
COc1ccc(C2Nc3cccc4cccc(c34)N2)cc1Br | -6 | 10 | 14 | 1 | -1 | ·
COc1ccccc1NC(=O)COC(=O)c1ccccc1C(=O)N1CCN(c2ccccc2)CC1 | 24* | 42* | 44* | 33* | -5 | 4 | eLon confirm=5
COc1ccc(C(=O)NC(=S)Nc2ccc(CN3CCOCC3)cc2)cc1 | -13 | 6 | 5 | 64* | -3 | 3
O=C(Nc1ccc(Cl)cc1)Nc1ccc(N2CCC(C(F)(F)F)CC2)nc1 | 47* | 31* | 32 | 38* | -9 | 23 | eLon confirm=8
CC(=O)c1ccc(NC(=O)CCn2c(=S)oc3ccccc32)cc1 | 3 | 3 | -4 | 43* | 2 | 11
CC1(Cc2ccc3c(c2)OCO3)C(=O)Nc2c(Cl)ccc(Cl)c21 (stereo unspecified) | 2 | · | · | · | · | ·
CCc1cccc(C)c1NC(=O)C1=C(C(=O)O)CCCC1 | 19* | 29 | 32 | 39* | -1 | 7 | eLon confirm=32*
O=C(O)CN=C(Nc1cc(Cl)cc(Cl)c1)NC(c1ccccc1)c1ccccc1 | -7 | · | · | · | · | ·
CNc1cccc(-c2cccc(C(=O)N3CCOCC3)c2)n1 | -22 | · | · | · | · | ·
COCCNC(=O)c1cc(S(=O)(=O)N(C)C2CCCCC2)ccc1Cl | -4 | · | · | · | · | ·
CN1CCN(c2nc3nonc3nc2N2CCN(C)CC2)CC1 | 8 | 33* | 29 | 35* | -5 | 4
